A number with no mark means an inactive call. Inconclusive results are not listed. Where a call stands in place of a potency, no number is given. The source made the active and inactive calls. Unless noted, calls follow the shape of the full dose curve.
Tests used:
[1] = Nuclear factor erythroid 2-related factor 2/antioxidant responsive element (Nrf2/ARE) small molecule agonists: qHTS cell viability counter screen in human keratinocytes (AID 1919968; active = well fitted curve in the direction sought with a large enough effect in the repeat runs; an effect the other way counts as inactive or inconclusive; also: nearly all actives have a fitted effect of over 55% in size; also: potency is read from the fitted curve at half-maximal effect)
Outline: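 HaCaT ARE reporter line, 1,500 cells/well; 5 h settle, 37 C/5% CO2; cpd in DMSO pinned; 23 h exposure; CellTiter-Fluor, 1 h; fluorescence.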

[2] = Nuclear factor erythroid 2-related factor 2/antioxidant responsive element (Nrf2/ARE) small molecule agonists: luciferase reporter gene qHTS assay in human keratinocytes (AID 1919969); also: nearly all actives have a fitted effect of over 35% in size; also: potency is read from the fitted curve at half-maximal effect
[3] = target: Gonadotropin-releasing hormone receptor (Homo sapiens) (UniProt P30968); test: Human gonadotropin-releasing hormone receptor (GnRHR) small molecule agonists, calcium flux assay in GnRHR-HEK293 cells (AID 1920063); also: nearly all actives have a fitted effect of over 35% in size
Outline: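 GnRHR-HEK293, 1500 cells/well, 18 h 37 C/5% CO2; Ca dye 1 h 37 C; cpd pinned (DMSO), agonist mode; kinetic FL 480/540, 3 min, 1 s reads; 15 conc, n=3.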

[4] = target: KiSS-1 receptor (Homo sapiens) (UniProt Q969F8); test: Human kisspeptin (KISS1R) small molecule agonists, calcium flux assay in KISS1R-HEK293 cells (AID 1920064; active = well fitted curve in the direction sought with a large enough effect in the repeat runs; an effect the other way counts as inactive or inconclusive)
Outline: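 Stable human KISS1R HEK293 line; 18 h plating, 37 C/5% CO2; calcium dye 1 h 37 C; compound pin transfer; kinetic fluorescence Ex/Em 480/540, 3 min.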

[5] = G protein-coupled receptor (GPCR) small molecule agonists, calcium flux assay: HEK293 wild type cell line counter screen (AID 1920065)
Outline: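 Kinetic fluorescence at Ex/Em 480/540, recorded every second over 3 min, served as the read-out after compound addition. Each compound was tested at 15 concentrations in triplicate on cells pre-loaded with calcium dye for 1 h.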

[6] = p53 small molecule agonists, cell-based qHTS assay with human liver microsomes (AID 1963577);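 also: p53 response element beta-lactamase reporter cells with liver microsomes plus NADPH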
Outline: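 In this qHTS, p53 response-element beta-lactamase cells receive test compound together with a microsome/NADPH activating system (0.5 mg/mL final each) and are incubated 16 h at 37 C before LiveBLAzer fluorescence detection.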

[7] = p53 small molecule agonists, cell-based qHTS assay with rat liver microsomes (AID 1963578)
Outline: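 Agonist mode in p53RE-bla reporter cells, with compounds co-incubated 16 h at 37 C alongside 0.5 mg/mL rat liver microsomes and 0.5 mg/mL NADPH (final), followed by a 2 h LiveBLAzer detection step.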

[8] = p53 small molecule agonists, cell-based qHTS assay with human liver microsomes: qHTS cell viability counter screen (AID 1963579); also: nearly all actives have a fitted effect of over 45% in size
Outline: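 Metabolically activated exposure: compounds, human liver microsomes and NADPH (0.5 mg/mL final apiece) were added to p53RE-bla cells seeded 5 h earlier, left 16 h at 37 C, and then assessed for viability by CellTiter-Glo luminescence.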

[9] = p53 small molecule agonists, cell-based qHTS assay with rat liver microsomes: qHTS cell viability counter screen (AID 1963580); also: nearly all actives have a fitted effect of over 45% in size
Outline: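 In HCT-116 cells carrying a p53 response element-bla reporter, compounds were metabolically activated in situ by rat liver microsomes with NADPH over 16 h. Cell ATP content then served as the cytotoxicity measure.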

[10] = p53 small molecule agonists, cell-based qHTS assay (AID 1963582; active = well fitted activation curve with a large enough effect in the signal ratio in the repeat runs, not every such curve was filed as active; the % refers to the signal ratio)
Outline: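 Reporter line: p53RE-bla. Pre-incubation 5 h, 37 C, 5% CO2; compound (DMSO, pin tool) 16 h, 37 C; B/G FRET substrate 2 h RT; fluorescence intensity read.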

[11] = cAMP Responsive Elements (CRE) small molecule agonists, cell-based qHTS assay (AID 1963590)
Outline: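 HEK 293T CRE-bla, 2,000 cells/well, 18 h preincubation 37 C/5% CO2; cpds (DMSO) pinned, 3 h; LiveBLAzer B/G FRET substrate, 2 h RT.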

[12] = cAMP Responsive Elements (CRE) small molecule antagonists, cell-based qHTS assay (AID 1963591; active = well fitted inhibition curve with a large enough effect in the signal ratio in the repeat runs, not every such curve was filed as active; the % refers to the signal ratio)
Outline: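 Beta-lactamase reporter read by FRET substrate (LiveBLAzer B/G) after 2 h at room temperature. CRE-bla HEK293T cells had received compound plus 0.25 uM (final) NKH477 for 3 h at 37 °C.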

[13] = target: Beta-2 adrenergic receptor (Homo sapiens) (UniProt P07550); test: Adrenergic beta2 receptor (ADRB2) small molecule antagonists, cell-based qHTS assay (AID 1963592); also: series mostly up to about 92 µM; nearly all actives have a fitted effect of over 50% in size
Outline: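 Cells (CHO, stable ADRB2 overexpression) incubated 18-20hr at 37C; compounds added from DMSO; agonist mix (1nM isoproterenol, 100uM IBMX, 25uM Ro-20-1724) added; 0.5hr RT; d2-cAMP and anti-cAMP-cryptate added; 1hr RT; 665/615 nm read.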

[14] = target: Beta-2 adrenergic receptor (Homo sapiens) (UniProt P07550); test: Adrenergic beta2 receptor (ADRB2) small molecule agonists, cell-based qHTS assay (AID 1963593);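 also: CHO cells stably overexpressing human ADRB2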
Outline: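 CHO cells stably over-expressing ADRB2 were plated overnight at 37C, then dosed with compounds plus a stimulation mix containing 100uM IBMX and 25uM Ro-20-1724 for 0.5hr at room temperature. cAMP was measured by HTRF competition, 1hr.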

[15] = target: D(2) dopamine receptor (Homo sapiens) (UniProt P14416); test: Dopamine D2 receptor (DRD2) small molecule agonists, cell-based qHTS assay (AID 1963594); also: nearly all actives have a fitted effect of over 35% in size
Outline: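 HEK293 cells stably expressing DRD2 were cultured 24 h at 37 C, then given Ro20-1724 (0.1 mM final) and compounds for 10 min at room temperature. NKH477 (200nM) was then added for 30 min. cAMP was read by HTRF.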

[16] = target: D(2) dopamine receptor (Homo sapiens) (UniProt P14416); test: Dopamine D2 receptor (DRD2) small molecule antagonists, cell-based qHTS assay (AID 1963595; active = well fitted inhibition curve with a large enough effect in the signal ratio in the repeat runs, with a control signal flat; the % refers to the signal ratio)
Outline: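 Stable D2 receptor HEK293 line, 24 h after seeding. Compound preincubated 10 min, then quinpirole (12 nM) with forskolin analogue NKH477 (200 nM), 30 min, room temperature. Detection by time-resolved FRET of cAMP.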

[17] = target: 5-hydroxytryptamine receptor 2A (Homo sapiens) (UniProt P28223); test: 5-hydroxytryptamine receptor 2A (HTR2A) small molecule antagonists, cell-based qHTS assay (AID 1963586); also: nearly all actives have a fitted effect of over 45% in size
Outline: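 Antagonist-mode intracellular calcium assay: DOI (4 nM) added after 5 min compound pre-incubation at room temperature to dye-loaded HTR2A-CHO cells. Fluorescence followed for 3 min, sampled every second.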

[18] = target: 5-hydroxytryptamine receptor 2A (Homo sapiens) (UniProt P28223); test: 5-hydroxytryptamine receptor 2A (HTR2A) small molecule agonists, cell-based qHTS assay (AID 1963587); also: nearly all actives have a fitted effect of over 30% in size
Outline: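 HTR2A-CHO cells, plated 18 h at 37 C/5% CO2, dye-loaded 1 h at 37 C; compounds in DMSO added by pin tool (agonist mode). Intracellular calcium flux read as kinetic fluorescence on FDSS over 2 min at 1 s intervals.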

[19] = target: Muscarinic acetylcholine receptor M1 (Homo sapiens) (UniProt P11229); test: Cholinergic receptor muscarinic 1 (CHRM1) small molecule antagonists, cell-based qHTS assay (AID 1963588); also: nearly all actives have a fitted effect of over 40% in size
Outline: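 CHRM1-CHO calcium-flux assay, antagonist mode. Cells were seeded 18 h, dye-loaded 1 h at 37 C and given compound for 5 min at RT, then acetylcholine was added at 50nM. FDSS fluorescence was read 3 min; 15 concentrations, three runs.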

[20] = target: Muscarinic acetylcholine receptor M1 (Homo sapiens) (UniProt P11229); test: Cholinergic receptor muscarinic 1 (CHRM1) small molecule agonists, cell-based qHTS assay (AID 1963589); also: nearly all actives have a fitted effect of over 35% in size
Outline: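 Human M1 in stable CHO line; 18 h plating, 1 h dye load 37 C; cpd added (agonist mode); Ca2+ fluorescence kinetic read, 1 s intervals; 15 conc, 3 runs.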

Sequence of D(2) dopamine receptor (Homo sapiens) (P14416 whole entry, looked up): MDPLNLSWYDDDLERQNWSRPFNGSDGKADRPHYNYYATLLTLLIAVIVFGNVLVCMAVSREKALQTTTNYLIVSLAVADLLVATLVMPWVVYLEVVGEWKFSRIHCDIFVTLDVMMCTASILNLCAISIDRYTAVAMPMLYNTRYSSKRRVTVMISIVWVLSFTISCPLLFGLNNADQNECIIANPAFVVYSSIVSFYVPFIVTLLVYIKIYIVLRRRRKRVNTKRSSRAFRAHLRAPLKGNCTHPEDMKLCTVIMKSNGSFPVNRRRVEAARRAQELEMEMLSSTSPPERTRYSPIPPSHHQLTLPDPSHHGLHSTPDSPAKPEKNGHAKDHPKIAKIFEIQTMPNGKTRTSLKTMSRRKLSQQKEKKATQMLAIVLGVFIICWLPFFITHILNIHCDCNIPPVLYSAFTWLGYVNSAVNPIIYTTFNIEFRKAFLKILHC
Sequence of KiSS-1 receptor (Homo sapiens) (Q969F8 whole entry, looked up): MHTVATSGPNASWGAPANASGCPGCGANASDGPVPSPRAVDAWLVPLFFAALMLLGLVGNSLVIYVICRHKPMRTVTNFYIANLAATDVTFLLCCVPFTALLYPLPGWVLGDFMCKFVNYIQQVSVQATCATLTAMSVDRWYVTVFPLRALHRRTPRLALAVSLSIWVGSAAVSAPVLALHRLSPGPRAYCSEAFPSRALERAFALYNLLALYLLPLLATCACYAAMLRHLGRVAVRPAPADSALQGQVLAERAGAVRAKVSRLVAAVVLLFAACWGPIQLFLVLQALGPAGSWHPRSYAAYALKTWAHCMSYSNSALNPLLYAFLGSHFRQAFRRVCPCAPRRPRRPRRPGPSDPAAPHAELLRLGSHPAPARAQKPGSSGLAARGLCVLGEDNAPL
Sequence of Gonadotropin-releasing hormone receptor (Homo sapiens) (P30968 whole entry, looked up): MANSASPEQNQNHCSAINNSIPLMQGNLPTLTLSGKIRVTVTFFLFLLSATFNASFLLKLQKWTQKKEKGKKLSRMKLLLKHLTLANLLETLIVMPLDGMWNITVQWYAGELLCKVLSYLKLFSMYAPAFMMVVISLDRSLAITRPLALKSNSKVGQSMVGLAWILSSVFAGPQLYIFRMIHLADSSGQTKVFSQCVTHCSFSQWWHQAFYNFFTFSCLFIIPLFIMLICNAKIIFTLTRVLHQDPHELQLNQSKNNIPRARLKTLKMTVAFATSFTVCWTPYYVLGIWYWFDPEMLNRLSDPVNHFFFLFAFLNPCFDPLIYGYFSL
Sequence of Beta-2 adrenergic receptor (Homo sapiens) (P07550 whole entry, looked up): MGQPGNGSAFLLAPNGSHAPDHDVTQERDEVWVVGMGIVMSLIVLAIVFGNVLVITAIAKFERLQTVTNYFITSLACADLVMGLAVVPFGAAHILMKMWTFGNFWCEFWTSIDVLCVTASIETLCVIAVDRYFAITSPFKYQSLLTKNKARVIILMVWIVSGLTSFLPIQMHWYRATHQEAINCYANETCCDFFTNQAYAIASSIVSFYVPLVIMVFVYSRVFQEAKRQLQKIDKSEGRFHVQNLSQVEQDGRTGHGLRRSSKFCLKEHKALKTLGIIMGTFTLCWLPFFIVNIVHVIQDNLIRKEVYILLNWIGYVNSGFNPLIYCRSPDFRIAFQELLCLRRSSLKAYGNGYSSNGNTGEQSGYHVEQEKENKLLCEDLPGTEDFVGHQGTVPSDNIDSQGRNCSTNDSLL
Sequence of Muscarinic acetylcholine receptor M1 (Homo sapiens) (P11229 whole entry, looked up): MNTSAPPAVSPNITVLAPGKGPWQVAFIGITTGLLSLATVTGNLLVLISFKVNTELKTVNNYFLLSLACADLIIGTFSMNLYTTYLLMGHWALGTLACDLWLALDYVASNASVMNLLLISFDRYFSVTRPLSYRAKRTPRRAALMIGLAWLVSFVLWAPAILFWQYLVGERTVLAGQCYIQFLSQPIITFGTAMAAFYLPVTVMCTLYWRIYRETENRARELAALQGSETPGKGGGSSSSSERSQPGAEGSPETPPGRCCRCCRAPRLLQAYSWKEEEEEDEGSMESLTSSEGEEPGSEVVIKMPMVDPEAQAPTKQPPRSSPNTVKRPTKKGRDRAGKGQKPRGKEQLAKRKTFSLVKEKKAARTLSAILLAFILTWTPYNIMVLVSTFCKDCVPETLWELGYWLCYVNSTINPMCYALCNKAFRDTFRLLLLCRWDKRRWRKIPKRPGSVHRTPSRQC
Sequence of 5-hydroxytryptamine receptor 2A (Homo sapiens) (P28223 whole entry, looked up): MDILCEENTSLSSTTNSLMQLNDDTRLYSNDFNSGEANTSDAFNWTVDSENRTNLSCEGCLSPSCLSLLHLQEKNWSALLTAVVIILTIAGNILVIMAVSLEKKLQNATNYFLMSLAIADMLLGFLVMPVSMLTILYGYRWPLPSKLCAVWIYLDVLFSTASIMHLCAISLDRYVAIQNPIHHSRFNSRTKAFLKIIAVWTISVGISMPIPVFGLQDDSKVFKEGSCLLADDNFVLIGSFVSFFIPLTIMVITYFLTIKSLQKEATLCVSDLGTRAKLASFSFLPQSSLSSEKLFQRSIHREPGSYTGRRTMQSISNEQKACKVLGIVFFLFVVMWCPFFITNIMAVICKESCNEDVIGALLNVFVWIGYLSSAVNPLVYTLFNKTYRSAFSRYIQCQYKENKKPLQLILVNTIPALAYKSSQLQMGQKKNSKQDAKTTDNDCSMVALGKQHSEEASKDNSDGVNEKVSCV

CC[N+](CC)(CC)CCOc1cccc(OCC[N+](CC)(CC)CC)c1OCC[N+](CC)(CC)CC
Potency [1]: inactive | Potency [2]: inactive | Potency [3]: inactive | outcome [4]: inactive | outcome [5]: inactive | Potency [6]: inactive | Potency [7]: inactive | Potency [8]: inactive | Potency [9]: inactive | Potency [10]: inactive | Potency [11]: inactive | Potency [12]: inactive | Potency [13]: inactive | Potency [14]: inactive | Potency [15]: inactive | Potency [16]: inactive

O=C(Nc1ccccc1)c1cc([N+](=O)[O-])ccc1Cl
Potency [1]: inactive | Potency [2]: 61.1 µM (active) | Potency [3]: inactive | outcome [4]: inactive | outcome [5]: inactive | Potency [6]: inactive | Potency [7]: inactive | Potency [8]: inactive | Potency [9]: inactive | Potency [17]: inactive | Potency [18]: inactive | Potency [19]: inactive | Potency [20]: inactive | Potency [13]: inactive | Potency [14]: inactive | Potency [15]: inactive | Potency [16]: inactive

O=c1c(-c2ccccc2)c1-c1ccccc1
Potency [1]: 1.19 µM (active) | Potency [2]: 2.66 µM (active) | Potency [3]: inactive | outcome [4]: inactive | outcome [5]: inactive | Potency [6]: inactive | Potency [7]: inactive | Potency [8]: inactive | Potency [9]: inactive | Potency [17]: inactive | Potency [18]: inactive | Potency [19]: inactive | Potency [20]: inactive | Potency [13]: inactive | Potency [15]: inactive | Potency [16]: inactive

CC(C)Oc1ccccc1O
Potency [1]: inactive | Potency [2]: inactive | Potency [3]: inactive | outcome [4]: inactive | outcome [5]: inactive | Potency [6]: inactive | Potency [7]: inactive | Potency [8]: inactive | Potency [9]: inactive | Potency [17]: inactive | Potency [18]: inactive | Potency [20]: inactive | Potency [11]: inactive | Potency [12]: inactive | Potency [13]: inactive | Potency [14]: inactive | Potency [16]: inactive

CC(C(=O)O)c1ccc2c(c1)Cc1cccnc1O2 (configuration not stated)
Potency [1]: inactive | Potency [2]: inactive | Potency [3]: inactive | outcome [4]: inactive | outcome [5]: inactive | Potency [6]: inactive | Potency [7]: inactive | Potency [8]: inactive | Potency [9]: inactive | Potency [17]: inactive | Potency [18]: inactive | Potency [19]: inactive | Potency [20]: inactive | Potency [13]: inactive | Potency [15]: inactive

Nc1ncnc2c1ncn2[C@@H]1O[C@H](CO)[C@@H](O)[C@H]1O
Potency [1]: inactive | Potency [2]: inactive | Potency [3]: inactive | outcome [4]: inactive | outcome [5]: inactive | Potency [6]: inactive | Potency [7]: inactive | Potency [8]: inactive | Potency [9]: inactive | Potency [17]: inactive | Potency [18]: inactive | Potency [19]: inactive | Potency [20]: inactive | Potency [11]: inactive | Potency [13]: inactive | Potency [16]: inactive

[Cl][Pt-2]([Cl])([Cl])[Cl]
Potency [1]: inactive | Potency [2]: inactive | Potency [3]: inactive | outcome [4]: inactive | outcome [5]: inactive | Potency [6]: inactive | Potency [7]: inactive | Potency [8]: inactive | Potency [9]: inactive | Potency [17]: inactive | Potency [18]: inactive | Potency [19]: inactive | Potency [20]: inactive | Potency [12]: inactive | Potency [13]: inactive

O=C(O)Cc1csc(-c2ccc(Cl)cc2)n1
Potency [1]: inactive | Potency [2]: inactive | Potency [3]: inactive | outcome [4]: inactive | outcome [5]: inactive | Potency [6]: inactive | Potency [7]: inactive | Potency [8]: inactive | Potency [9]: inactive | Potency [17]: inactive | Potency [18]: inactive | Potency [19]: inactive | Potency [20]: inactive | Potency [15]: inactive | Potency [16]: inactive

From PubChem BioAssay (Tox21)
